This is an account of results in PubChem BioAssay (Tox21).

The source made the active and inactive calls. Unless noted, the call rests on the fitted dose curve; in most records, active means well fitted curve in the direction sought with a large enough effect in the repeat runs; inconclusive means weak or mixed curves; inactive means no such curve, though single readings can be large; an effect the other way counts as inactive or inconclusive.

The nature of assay [1]: qHTS assay to identify small molecule antagonists of the glucocorticoid receptor (GR) signaling pathway - cell viability counter screen (AID 720693). Further: nearly all actives have a fitted effect of over 55% in size. Further: potency means the concentration at half of the fitted maximal effect.
Assay [2] in a line: qHTS assay for identifying genotoxic compounds that show differential cytotoxicity against isogenic chicken DT40 cell lines with known DNA damage response pathways - wild type cell line (AID 743012). Further: nearly all actives have a fitted effect of over 60% in size. Further: potency means the concentration at half of the fitted maximal effect. The method, boiled down:
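Endpoint: CellTiter-Glo luminescence, 30 min RT. Cells: wild type DT40, 300/well. Exposure: compounds in DMSO, 40 h, 37 C/5% CO2, after ~0.5 h pre-incubation.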
(Quantitative high-throughput screening tests each substance at several concentrations.)

The nature of assay [3]: qHTS assay for identifying genotoxic compounds that show differential cytotoxicity against isogenic chicken DT40 cell lines with known DNA damage response pathways - Rev3 mutant cell line (AID 743014). Further: nearly all actives have a fitted effect of over 55% in size. Further: potency means the concentration at half of the fitted maximal effect.
Assay [4] is described as follows: qHTS assay for identifying genotoxic compounds that show differential cytotoxicity against isogenic chicken DT40 cell lines with known DNA damage response pathways - Rad54/Ku70 mutant cell line (AID 743015). Further: nearly all actives have a fitted effect of over 60% in size. Further: potency means the concentration at half of the fitted maximal effect.
Assay [5] can be described thus: qHTS assay to identify small molecule antagonists of the androgen receptor (AR) signaling pathway - cell viability counter screen (AID 743033; further: nearly all actives have a fitted effect of over 45% in size; further: potency means the concentration at half of the fitted maximal effect).
Assay [6] is described as follows: qHTS assay to identify small molecule antagonists of the androgen receptor (AR) signaling pathway using the MDA cell line - cell viability counter screen (AID 743041; further: nearly all actives have a fitted effect of over 45% in size; further: potency means the concentration at half of the fitted maximal effect). The procedure, abridged:
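Using the breast carcinoma line MDA-kb2 AR-luc, test chemicals were co-incubated with R1881 for 16 h; CellTiter-Fluor reagent, added at 15.5 h, provided a fluorescence measure of live cells.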

The nature of assay [7]: qHTS assay to identify small molecule antagonists of the thyroid receptor (TR) signaling pathway - cell viability counter screen (AID 743064). Further: nearly all actives have a fitted effect of over 50% in size. Further: potency means the concentration at half of the fitted maximal effect. The procedure, abridged: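 In-well cytotoxicity read by CellTiter-Fluor (30 min, 37 C) following 23.5 h exposure of GH3 cells bearing a TRE-luciferase sensor. Compounds were added alongside 1 nM (final) T3 to drive TR transactivation.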

Assay [8] in a line: qHTS assay to identify small molecule antagonists of the thyroid receptor (TR) signaling pathway (AID 743065). Further: nearly all actives have a fitted effect of over 55% in size. Further: potency means the concentration at half of the fitted maximal effect. The procedure, abridged:
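Antagonism measured as loss of luciferase signal in GH3 cells stably carrying a TRE-luciferase reporter, co-treated with compound and T3 (1 nM final) for 23.5 h at 37 C. Viability was read in the same well by CellTiter-Fluor.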

Assay [9] concerns thyroid hormone receptor (rat, GH3 cells). The assay can be described thus: qHTS assay to identify small molecule agonists of the thyroid receptor (TR) signaling pathway (AID 743066; calls by dose curve).
Assay [10] concerns the target Estrogen receptor (Homo sapiens) (UniProt P03372). The assay can be described thus: qHTS assay to identify small molecule antagonists of the estrogen receptor alpha (ER-alpha) signaling pathway (AID 743069; active means well fitted curve in the direction sought with a large enough effect in the signal ratio in the repeat runs, not every such curve was filed as active; inconclusive means weak or mixed curves, or effect the other way; inactive means no such curve, though single readings can be large or run the other way; the % refers to the signal ratio). The method, boiled down:
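Fluorescence intensity from a beta-lactamase FRET substrate served as the read-out. Cells: HEK293 with stably integrated ER-alpha-UAS-bla reporter. Agonist 17beta-estradiol was co-added with compounds; incubation 18 hr at 37C, substrate 2 hr at room temperature.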

A short description of assay [11]: qHTS assay to identify small molecule antagonists of the estrogen receptor alpha (ER-alpha) signaling pathway - cell viability counter screen (AID 743074; calls by dose curve; further: nearly all actives have a fitted effect of over 45% in size).
Assay [12] addresses Estrogen receptor (Homo sapiens) (UniProt P03372). The assay can be described thus: qHTS assay to identify small molecule agonists of the estrogen receptor alpha (ER-alpha) signaling pathway (AID 743075; calls by dose curve; further: potency means the concentration at half of the fitted maximal effect).
The target is the same in assay [13]. The assay can be described thus: qHTS assay to identify small molecule agonists of the estrogen receptor alpha (ER-alpha) signaling pathway using the BG1 cell line (AID 743079). Further: nearly all actives have a fitted effect of over 20% in size. Further: potency means the concentration at half of the fitted maximal effect.
Assay [14] in a line: qHTS assay to identify small molecule antagonists of the estrogen receptor alpha (ER-alpha) signaling pathway using the BG1 cell line (AID 743080; calls by dose curve;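 further: BG1 cells stimulated with 17beta-estradiol alongside compound; series mostly up to about 70 µM; nearly all actives have a fitted effect of over 25% in size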). The method, boiled down: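 Readout is ONE-Glo luminescence, taken 30 min at room temperature after reagent addition, preceded by a CellTiter-Fluor viability read; BG1-Luc-4E2 cells had received compound and 17beta-estradiol for 21.5 h at 37 C.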

A short description of assay [15]: qHTS assay to identify small molecule antagonists of the estrogen receptor alpha (ER-alpha) signaling pathway using the BG1 cell line - cell viability counter screen (AID 743081).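 Further: compound given together with 17beta-estradiol as the ER stimulus; nearly all actives have a fitted effect of over 45% in size.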 Further: potency means the concentration at half of the fitted maximal effect.
For assay [16], the target named is Aromatase (Homo sapiens) (UniProt P11511). The assay can be described thus: qHTS assay to identify aromatase inhibitors (AID 743083). Further: nearly all actives have a fitted effect of over 55% in size. Further: potency means the concentration at half of the fitted maximal effect.
Aromatase (Homo sapiens), sequence (P11511 whole entry, looked up): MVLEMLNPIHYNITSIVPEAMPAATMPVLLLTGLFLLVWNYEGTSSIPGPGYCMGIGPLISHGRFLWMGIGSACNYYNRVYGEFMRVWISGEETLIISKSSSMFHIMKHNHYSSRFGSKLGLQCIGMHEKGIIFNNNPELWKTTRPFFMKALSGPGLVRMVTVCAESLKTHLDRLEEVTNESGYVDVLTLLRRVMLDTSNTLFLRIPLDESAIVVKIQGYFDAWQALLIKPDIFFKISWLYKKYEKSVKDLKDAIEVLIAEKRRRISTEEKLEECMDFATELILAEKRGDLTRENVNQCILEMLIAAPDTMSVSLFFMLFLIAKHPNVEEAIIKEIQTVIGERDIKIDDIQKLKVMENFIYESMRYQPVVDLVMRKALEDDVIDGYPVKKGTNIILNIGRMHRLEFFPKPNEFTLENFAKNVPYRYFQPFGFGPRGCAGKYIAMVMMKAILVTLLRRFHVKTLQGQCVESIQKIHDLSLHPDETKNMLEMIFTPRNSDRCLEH
Assay [17] addresses Androgen receptor (Homo sapiens) (UniProt P10275). The assay can be described thus: qHTS assay to identify small molecule antagonists of the androgen receptor (AR) signaling pathway (AID 743035; active means well fitted inhibition curve with a large enough effect in the signal ratio in the repeat runs, not every such curve was filed as active; inconclusive means weak or mixed curves, or effect the other way; inactive means no such curve, though single readings can be large or run the other way; the % refers to the signal ratio; further: potency means the concentration at half of the fitted maximal effect). The method, boiled down: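 R1881 agonist challenge of a HEK293 UAS-beta-lactamase AR reporter line in the presence of compound (16 h, 37C); signal taken as FRET fluorescence after 2 h with LiveBLAzer B/G substrate at room temperature.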

Assay [18] shares this target. The assay can be described thus: qHTS assay to identify small molecule agonists of the androgen receptor (AR) signaling pathway (AID 743036; active means well fitted activation curve with a large enough effect in the signal ratio in the repeat runs, with a control signal flat, not every such curve was filed as active; inconclusive means weak or mixed curves, or effect the other way; inactive means no such curve, though single readings can be large or run the other way; the % refers to the signal ratio). The procedure, abridged:
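Activation was read as beta-lactamase FRET signal from LiveBLAzer B/G substrate, added for 2 h at room temperature. Before that, GeneBLAzer AR-UAS-bla GripTite (HEK293) cells had 16 h compound exposure at 37C.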

For assay [19] the target is unchanged. The assay can be described thus: qHTS assay to identify small molecule agonists of the androgen receptor (AR) signaling pathway using the MDA cell line (AID 743040; further: nearly all actives have a fitted effect of over 20% in size). The method, boiled down:
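Stable MMTV-luciferase reporter in MDA-kb2 cells; note the promoter carries GR as well as AR response elements. 16 h compound treatment, 37C, 0% CO2; ONE-Glo luminescence endpoint.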

The target is the same in assay [20]. The assay can be described thus: qHTS assay to identify small molecule antagonists of the androgen receptor (AR) signaling pathway using the MDA cell line (AID 743042; further: nearly all actives have a fitted effect of over 55% in size; further: potency means the concentration at half of the fitted maximal effect). The method, boiled down:
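Antagonist mode: compounds plus R1881 agonist added to MDA-kb2 AR-luc cells, incubated 16 h at 37C. Luciferase reporter luminescence quantified, with multiplexed CellTiter-Fluor readout for cell viability.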

Androgen receptor (Homo sapiens), sequence (P10275 whole entry, looked up): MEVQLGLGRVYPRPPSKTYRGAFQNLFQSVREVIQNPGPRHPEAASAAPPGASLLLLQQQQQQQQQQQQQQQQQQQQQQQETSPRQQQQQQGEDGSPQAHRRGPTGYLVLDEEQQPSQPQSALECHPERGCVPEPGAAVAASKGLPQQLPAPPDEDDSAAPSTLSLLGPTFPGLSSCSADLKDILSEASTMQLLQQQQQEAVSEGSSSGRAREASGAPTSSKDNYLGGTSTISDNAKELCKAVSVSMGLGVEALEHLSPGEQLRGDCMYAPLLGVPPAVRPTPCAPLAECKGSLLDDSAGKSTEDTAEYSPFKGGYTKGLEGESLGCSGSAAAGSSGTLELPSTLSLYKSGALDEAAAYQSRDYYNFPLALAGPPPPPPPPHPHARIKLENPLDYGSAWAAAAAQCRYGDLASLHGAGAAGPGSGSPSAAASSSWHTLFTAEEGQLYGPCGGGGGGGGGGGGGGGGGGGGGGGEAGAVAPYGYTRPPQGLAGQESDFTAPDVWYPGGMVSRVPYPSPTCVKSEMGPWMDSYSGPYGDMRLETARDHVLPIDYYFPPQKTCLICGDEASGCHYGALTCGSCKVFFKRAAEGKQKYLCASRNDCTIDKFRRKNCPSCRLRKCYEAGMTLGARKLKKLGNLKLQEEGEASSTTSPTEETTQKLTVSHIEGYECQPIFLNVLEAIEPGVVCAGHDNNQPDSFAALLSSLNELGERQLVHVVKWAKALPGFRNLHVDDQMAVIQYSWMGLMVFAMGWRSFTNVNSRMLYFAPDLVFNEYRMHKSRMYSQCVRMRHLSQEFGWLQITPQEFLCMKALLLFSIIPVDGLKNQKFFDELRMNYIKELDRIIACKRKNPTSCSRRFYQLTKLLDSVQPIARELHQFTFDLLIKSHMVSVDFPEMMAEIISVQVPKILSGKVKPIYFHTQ
Estrogen receptor (Homo sapiens), sequence (P03372 whole entry, looked up): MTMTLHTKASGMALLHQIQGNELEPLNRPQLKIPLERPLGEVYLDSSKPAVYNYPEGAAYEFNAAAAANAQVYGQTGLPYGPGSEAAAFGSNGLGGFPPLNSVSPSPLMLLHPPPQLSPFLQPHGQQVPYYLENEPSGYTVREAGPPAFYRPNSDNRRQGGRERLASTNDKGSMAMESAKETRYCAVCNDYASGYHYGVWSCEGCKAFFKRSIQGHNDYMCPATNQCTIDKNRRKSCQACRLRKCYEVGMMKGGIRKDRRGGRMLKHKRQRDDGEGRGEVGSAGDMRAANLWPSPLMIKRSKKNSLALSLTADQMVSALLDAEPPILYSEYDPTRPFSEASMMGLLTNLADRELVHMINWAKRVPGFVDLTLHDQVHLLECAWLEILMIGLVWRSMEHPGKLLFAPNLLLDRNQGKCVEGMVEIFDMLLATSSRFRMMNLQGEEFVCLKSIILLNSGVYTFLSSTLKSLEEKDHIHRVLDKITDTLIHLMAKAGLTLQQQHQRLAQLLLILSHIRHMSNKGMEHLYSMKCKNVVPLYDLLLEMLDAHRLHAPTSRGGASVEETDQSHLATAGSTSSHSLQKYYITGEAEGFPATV

For the molecule `CC(=O)CC(=O)c1ccccc1`, the Potency entry in assay [1], in assay [2], in assay [3], in [4], in [5] and in assay [6] was “inactive” in each case. In addition, the Potency result in assay [7], in assay [8], in assay [9], in assay [10], in assay [12] and in assay [14] was “inactive” in each case. For the same molecule, the Potency entry in assay [15] and in assay [16] was “inactive” throughout. In [11], the molecule was classed as inactive. Moreover, the Potency in assay [13] is 34.6 µM (active).
On to `N[C@H]1C(O)O[C@H](CO)[C@H](O)[C@@H]1O` (stereo not given in full), for which the Potency entry in assay [1], in [2], in [3], in assay [4], in assay [5] and in assay [17] was “inactive” in each case. In addition, the Potency entry in [19], in assay [6], in assay [20], in assay [7], in assay [8] and in assay [9] was “inactive” in each case. Further, the Potency entry in [10], in assay [12], in assay [13], in [15] and in assay [16] was “inactive” in each case. Further, the outcome in assay [18] and in assay [11] was inactive.
Take `NC(N)=NN=C(/C=C/c1ccc([N+](=O)[O-])o1)/C=C/c1ccc([N+](=O)[O-])o1`: the Potency in [1] was 5.35 µM (active); in assay [2], 1.5 µM (active); in assay [3] it was 750 nM (active); in assay [4] it was 1.88 µM (active); in [5], 9.52 µM (active); in [17], 5.35 µM (active). Also, the Potency was 23.7 µM (active) in assay [6]; 5.96 µM (active) in assay [20]; 1.68 µM (active) in assay [7]; 1.5 µM (active) in [8]; 4.77 µM [activator] (active) in assay [12]; 23.7 µM (active) in [15]. In [16], the Potency was 7.5 µM (active). Also, in [19], the Potency result is “inactive”. Besides, in assay [11], the result was inactive.
As for `C[C@H](CCC(=O)O)[C@H]1CC[C@H]2[C@@H]3[C@H](O)C[C@@H]4C[C@H](O)CC[C@]4(C)[C@H]3CC[C@]12C`, the Potency entry in [1], in [2], in assay [3], in assay [4], in [5] and in assay [6] was “inactive” in each case. Moreover, the Potency result in [7], in assay [8], in [9], in assay [10], in assay [12] and in assay [13] was “inactive” each time. Besides, the Potency entry in assay [14], in assay [15] and in assay [16] was “inactive” throughout. The outcome in [11] was inactive.
Regarding `O=C(/C=C/c1ccc(O)c(O)c1)O[C@@H]1C[C@](O)(C(=O)O)C[C@@H](O)[C@H]1O`, the Potency result in [1], in assay [2], in assay [3], in assay [4], in [5] and in assay [6] was “inactive” each time. Besides, the Potency result in assay [7], in [8], in assay [9] and in [15] was “inactive” in each case. Also, the outcome in assay [11] was inactive.
Turning to `O=C1CCCCCO1`, the Potency result in assay [1], in assay [2], in assay [3], in [4], in [5] and in [6] was “inactive” each time. Besides, the Potency entry in assay [8], in [9], in assay [10], in [12], in assay [13] and in assay [14] was “inactive” each time. Further, the Potency entry in assay [15] and in [16] was “inactive” in each case. The result in assay [11] was inactive.
`C=Cc1c(C)c2cc3[nH]c(cc4nc(cc5nc(cc1[nH]2)C(C)=C5CCC(=O)O)C(CCC(=O)O)=C4C)c(C)c3C=C`: the Potency entry in [1], in [2], in assay [3], in assay [4], in assay [5] and in assay [6] was “inactive” each time. In addition, the Potency entry in assay [7], in [9], in assay [14], in [15] and in [16] was “inactive” each time. The outcome in assay [11] was inactive. Moreover, the Potency was 4.25 µM [inconclusive] (active) in [12] and 1.06 µM (active) in [13].
In the case of `CCCC(C)C`, the Potency entry in assay [1], in [2], in [3], in assay [4], in [5] and in assay [6] was “inactive” each time. For the same molecule, the Potency result in assay [7], in assay [10], in assay [12], in [13], in assay [14] and in assay [15] was “inactive” in each case. Also, the Potency entry in [16] is “inactive”. Further, the outcome in [11] was inactive.
